From the supplement of paper PMC12494721

System: Ruminococcus gnavus DSM 108212
Experiment: fold change of Tryptamine concentration vs plate DMSO controls (fold change (ratio)); higher = more amine produced, active = hit call of the paper (significant change in both replicates, either direction)
Details: incubation time: 27 h, anaerobic, 37 °C;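 for the amine columns active = adjusted P below 0.05 in both replicates with a change the same way and a mean fold change under 0.8 or over 1.25; inactive = the rest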
Outline: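 Extracts of whole anaerobic mGAM cultures were analysed for amines by LC–triple-quadrupole MS with dynamic MRM and external calibration curves, with drift corrected within batch. Four gut strains were grown at 37 °C for 27 h in 80 µL wells with compounds at 20 µM final, sweeteners at 50 µM final. Each value expresses fold change over plate DMSO controls. The average of 2 biological replicates is shown.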

Fold change of Tryptamine concentration, inactive:
CC(=O)OCC(CCn1cnc2cnc(N)nc21)COC(C)=O [Famciclovir] (20 µM) 1.05
COC(c1ccccc1)(c1ccccc1)[C@H](Oc1nc(C)cc(C)n1)C(=O)O [Ambrisentan] (20 µM) 1.02
C[C@H](CCC(=O)O)[C@H]1CC[C@H]2[C@@H]3[C@@H](O)C[C@@H]4C[C@H](O)CC[C@]4(C)[C@H]3CC[C@]12C [Urosiol] (20 µM) 1.08
C=C(CC)C(=O)c1ccc(OCC(=O)O)c(Cl)c1Cl [Ethacrynic acid] (20 µM) 0.941
C[C@]12CC[C@@H]3c4ccc(O)cc4CC[C@H]3[C@@H]1C[C@@H](O)[C@@H]2O [Estriol] (20 µM) 0.936
Cc1cc2cc3c(C)cc(=O)oc3c(C)c2o1 [Trioxsalen] (20 µM) 0.966
O=C(Nc1cccc2c(=O)cc(-c3nnn[nH]3)oc12)c1ccc(OCCCCc2ccccc2)cc1 [Pranlukast] (20 µM) 0.804
C[N+]1(C)CCC(OC(=O)C(O)(c2ccccc2)C2CCCC2)C1 (stereo not given) [Glycopyrrolate bromide] (20 µM) 0.994
CC(C)(O)c1ccccc1CC[C@@H](SCC1(CC(=O)O)CC1)c1cccc(/C=C/c2ccc3ccc(Cl)cc3n2)c1 [Montelukast] (20 µM) 0.851
C[C@@H]1C[C@H]2[C@@H]3C[C@H](F)C4=CC(=O)C=C[C@]4(C)[C@@]3(Cl)[C@@H](O)C[C@]2(C)[C@H]1C(=O)COC(=O)C(C)(C)C [Clocortolone pivalate] (20 µM) 1.08
